Assay outcomes: PubChem BioAssay, The Scripps Research Institute Molecular Screening Center
Only some compounds are listed: those with a hit (about 2.9% of all), similar ones and a draw of the others.
PLC-gamma1 inh – blocks human PLC-gamma1 enzyme activity; purified PLC-gamma1, fluorogenic substrate, fluorescence; inhibition, % at 12.2 µM; 370,000 compounds, 0.84% hits; P19174; AID 720700; in the data active = inhibition above about 9.5%
ADAM10 inh – ADAM10 inhibition, QFRET primary screen | O14672 | recombinant ADAM10, EDANS/DABCYL FRET peptide cleavage, 3 h | inhibition, % at 7 µM | 370,000 compounds, 0.62% hits;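 active = inhibition above a per-campaign cutoff equal to the mean of compounds falling between control-based bounds plus 3 SD, cut at about 20% in these data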;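 also: 0% = DMSO wells while the 100% control is not disclosed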
proKLK7 act – activators of human kallikrein-7 zymogen; 370,000 compounds, 0.9% hits; AID 652039; activation, % at 7 µM; P49862; purified proKLK7, EDANS-DABCYL substrate fluorescence; 100% is mature enzyme control, 0% vehicle;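 active = activation above the mean of all tested compounds plus 3 SD, computed per campaign excluding outliers beyond control limits, cut at about 13% in these data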
Target sequence (P49862 whole entry, looked up): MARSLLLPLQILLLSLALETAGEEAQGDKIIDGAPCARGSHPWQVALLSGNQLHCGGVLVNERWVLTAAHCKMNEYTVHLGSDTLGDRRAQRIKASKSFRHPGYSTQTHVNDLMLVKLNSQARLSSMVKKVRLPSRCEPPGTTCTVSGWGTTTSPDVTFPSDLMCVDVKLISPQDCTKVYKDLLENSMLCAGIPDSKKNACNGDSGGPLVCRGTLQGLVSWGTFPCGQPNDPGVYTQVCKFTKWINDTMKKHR
PLC-beta3 inh – blocks human PLC-beta3 enzyme activity; inhibition, % at 12.2 µM; 370,000 compounds, 0.18% hits; Q01970; Purified PLC-beta3, fluorogenic substrate, fluorescence; in the data active = inhibition above about 11%;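 also: 0% = median of compound wells on plate and 100% = full blocker control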
ADAM17 inh – ADAM17 inhibition, QFRET primary screen | recombinant ADAM17, EDANS/DABCYL FRET peptide cleavage | inhibition, % at 6.95 µM | 370,000 compounds, 0.83% hits | AID 720648;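 active = inhibition above the mean of compounds lying between control limits plus 3 SD, set per campaign, cut at about 8.5% in these data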;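 also: 0% = DMSO-only wells as the low control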
ADAM10 ctr – ADAM10 inhibition, counter-screen for ADAM17 exosite hits; recombinant ADAM10, EDANS/DABCYL FRET peptide cleavage, 3 h; inhibition, % at 6.95 µM; 2,900 compounds, 47% hits; shares compounds with ADAM17 inh;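 active = mean inhibition over the triplicate runs exceeds the activity threshold set in the earlier primary screen, cut at about 20% in these data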;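 also: 0% = DMSO wells and 100% = marimastat wells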
ADAM17 confirm – confirmation of inhibitors of human ADAM17; 2,900 compounds, 65% hits; inhibition, % at 6.95 µM; recombinant ADAM17, EDANS/DABCYL QFRET peptide cleavage; shares compounds with ADAM17 inh;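 active = mean inhibition across replicates above the hit cutoff set in the primary screen, cut at about 8.5% in these data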;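 also: 0% = DMSO wells and 100% = marimastat wells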
An asterisk follows results filed as active; . = not tested or not shown.

SMILES	PLC-gamma1 inh	ADAM10 inh	proKLK7 act	PLC-beta3 inh	ADAM17 inh	ADAM10 ctr	ADAM17 confirm
COc1cccc(C(Nc2ccccn2)c2oc(CO)cc(=O)c2O)c1 (stereo not drawn)	-3	1	0	-9	13*	27*	29*
CC(=O)Nc1cccc(NC(=O)CSc2ncc(C(=O)Nc3ccc(F)cc3)c(=O)n2C)c1	1	-9	0	4	0	.	.
Oc1cccc2ccc(Nc3ccccn3)nc12	-2	60*	0	-2	50*	32*	47*
CCCCN1C(=O)C(O)=C(C(C)=O)C1c1ccc(OC)cc1OC (stereo not drawn)	2	8	0	0	10*	0	1
COc1cc(CNc2ncnc3c2ncn3[C@H]2CN(Cc3ccc4c(c3)OCO4)C[C@@H](CO)O2)cc(OC)c1OC	8	-14	1	2	-3	.	.
Cc1sc(NC(=O)CCS(=O)(=O)c2ccccc2)c(C#N)c1C	-1	-12	0	-1	-1	.	.
O=C(O)c1cccc(NC(=O)c2cc(NC(=O)c3ccccc3)cc(NC(=O)c3ccccc3)c2)c1	1	1	0	-9	-6	.	.
Nc1[nH]c(C(=O)c2ccc(Br)cc2)c(-c2cccc3ccccc23)c1C(=O)NCCc1c[nH]c2ccccc12	-7	-14	0	-10	-1	.	.
CCOc1ccc(NS(=O)(=O)c2cc(NC(=O)CCC(=O)c3cccs3)ccc2Cl)cc1	-1	14	-1	2	9.1*	18	10*
CCOC(=O)c1oc2ccc3c(c2c1C)C(=O)CC1(CCN(C(=O)OCC)CC1)O3	-12	-32	0	-11	-11	.	.
COC(=O)[C@@]12CCCCN1[C@H](c1ccc(SC3CCCCC3)c(OC)c1)[C@@H]1C(=O)N(C)C(=O)[C@@H]12	4	15	0	3	10*	29*	17*
CC1(C(=O)Nc2ccc3[nH]ncc3c2)CCN1C(=O)CC(c1ccccc1)c1ccccc1 (stereo not drawn)	-1	2	0	2	2	.	.
Cc1cc(Cl)ccc1C(O)c1ncc(-c2cccc(C(F)(F)F)c2)[nH]1 (stereo not drawn)	0	14	0	-2	9.2*	40*	18*
CC(C)[C@H](NC(=O)OCc1ccccc1)C(=O)OCC(=O)c1ccccc1	0	-6	0	-7	0	.	.
O=C(Cc1ccc(NC(=O)C2CCCN(C(=O)c3ccccc3)C2)cc1)Nc1ccc(C(=O)N2CCOCC2)cc1 (stereo not drawn)	3	2	0	5	10*	-2	5
N#Cc1cc2c(nc1SCC(=O)N1CCCCC1)CCCC2	1	-3	0	6	-4	.	.
COc1ccc(S(=O)(=O)N2C[C@@H](O)COC[C@@H]3O[C@H](CC(=O)NCCCN4CCOCC4)CC[C@H]32)cc1	5	-10	0	-1	-1	.	.
COc1ccccc1CC(NC(C)=O)C(=O)NC1CCN(C(=O)Nc2cccc(F)c2)CC1 (stereo not drawn)	-1	9	0	3	0	.	.
CCOc1cccc(OCCOc2ccc(C(=O)c3ccccc3)cc2)c1	1	10	0	-1	10*	20	14*
CC(=O)N(CC1CCCO1)c1nnc(-c2cnccn2)s1 (stereo not drawn)	-7	-44	2	-7	-14	.	.
Cc1onc(-c2ccccc2Cl)c1C(=O)Nc1cccc2cccnc12	5	15	0	5	12*	20*	18*
COc1cccc(C#Cc2ccc3c(c2)O[C@H](CN(C)S(=O)(=O)c2ccccc2F)[C@H](C)CN([C@H](C)CO)S3(=O)=O)c1	-4	-6	-1	-3	11*	-24	-5
COc1ccc(-c2cc(-c3nnc(SCC(=O)Nc4ccc(-c5nc6ccc(C)cc6s5)cc4)n3N)[nH]n2)cc1	-16	-96	0	-21	-26	.	.
O=S1(=O)c2ccc(Br)cc2OC[C@H](Cc2ccccc2)N1Cc1cn(CCC2OCCCO2)nn1	0	6	1	5	3	.	.
C=CCN1C(C(=O)OC)CN(Cc2cn(Cc3ccc(OC)cc3)nn2)CCS1(=O)=O (stereo not drawn)	0	-5	0	3	-2	.	.
SMILES	PLC-gamma1 inh	ADAM10 inh	proKLK7 act	PLC-beta3 inh	ADAM17 inh	ADAM10 ctr	ADAM17 confirm
Cc1cc(C)cc(NC(=O)C(=O)NCCc2c[nH]c3ccccc23)c1	3	27*	0	-9	11*	21*	11*
CC(C)(C)c1ccc(OCCC(=O)OCC(=O)N2c3ccccc3NC(=O)C2(C)C)cc1	-3	5	0	-9	11*	39*	16*
Nc1ccc(-c2c3ccc(=O)cc-3oc3cc(O)ccc23)cc1C(=O)O	-216	12	5	-318	3	.	.
CCCCNC(=O)CC1S/C(=N/N=C/c2ccc(OC)cc2)NC1=O (stereo not drawn)	0	1	1	-2	-2	.	.
CCOC(=O)CCc1c(C)c2ccc(OCC)c(C)c2oc1=O	-13	-190	-1	-16	-64	.	.
COC(=O)C1CN(Cc2ccccc2)CCS(=O)(=O)N1Cc1ccccc1 (stereo not drawn)	2	6	0	6	0	.	.
CC(C)Oc1ccc(C(=O)Nc2cccc(S(=O)(=O)N3CCCC3)c2)cc1	8	13	1	8	9.0*	6	2
COc1ccc(NC(=O)Cn2nnc(C(=O)NCc3ccccc3)c2N)cc1Cl	-3	2	0	7	0	.	.
COc1ccc2c(c1)[C@@]1(OCCC=C[C@H]1C)C(=O)N2CC1CC1	0	1	1	3	-1	.	.
COc1cc(C(=O)NNC(=O)COc2ccc(Cl)cc2)ccc1OCC(=O)N1CCOCC1	0	-2	0	-3	-2	.	.
COC(=O)[C@H](C(C)C)N(CCc1cn(Cc2ccc(C)cc2)nn1)S(=O)(=O)c1ccccc1Br	4	18	1	0	11*	24*	17*
COc1nc(Nc2ccc(O)cc2)nc(OC(C(F)(F)F)C(F)(F)F)n1	-1	7	0	4	2	.	.
CN(Cc1ccccc1)S(=O)(=O)c1ccc(NC(=O)C2CCCO2)cc1 (stereo not drawn)	4	0	0	-5	8.9*	-5	-1
CC1(Cc2ccc(OC(F)(F)F)cc2)C(=O)Nc2c(Cl)ccc(Cl)c21 (stereo not drawn)	1	16	0	1	9.7*	31*	15*
CC(=O)Nc1ccc(S(=O)(=O)NCC(=O)OCC(=O)NCc2ccc3c(c2)OCO3)cc1	8	11	0	10	9.6*	-8	-2
COc1ccc(C)cc1S(=O)(=O)N(CC(=O)NCc1ccc(Cl)cc1)Cc1ccccc1	-1	19	0	1	9.7*	31*	17*
CCC(C)[C@H](NC(=O)N1CCn2c1nc1ccccc12)C(=O)NCCc1ccc(OC)c(OC)c1 (stereo partly drawn)	-1	9	0	-7	-4	.	.
